Our source for the activity (normalised, proliferation) values is PubChem BioAssay AID743366 (National Center for Advancing Translational Sciences (NCATS), 2014).

Non-standard residues stand in square brackets, D forms with d. Residues, ends and D or L forms follow the SMILES beside them. Orn = NCCC[C@H](N)C(=O)O

A short description of this assay: qHTS profiling of inhibitors of Plasmodium falciparum (HB3) proliferation (acoustic dispense). The note with it: P. falciparum HB3 in erythrocytes, SYBR Green, 72 h; at 49.8 µM (top of the series) unless noted.
Turning to `Clc1ccc2c(N3CCN(CCCN4CCN(c5ccnc6cc(Cl)ccc56)CC4)CC3)ccnc2c1`, the activity (normalised, proliferation) is -2.19% [at 23.2 µM].
The result for `CC[C@@]1(O)C[C@H](O[C@H]2C[C@H](N(C)C)[C@H](O[C@H]3C[C@H](O)[C@H](O[C@H]4CCC(=O)[C@H](C)O4)[C@H](C)O3)[C@H](C)O2)c2c(cc3c(c2O)C(=O)c2c(O)cccc2C3=O)[C@@H]1C(=O)OC` reads -2.68%.
Next, `CCc1nc(N)nc(N)c1-c1ccc(Cl)cc1`: 0.0675%; `CCC[C@H](Nc1nc(-c2ccc(NC(=O)NCC)c(OC)c2)ncc1C)c1cccnc1`: -0.168%.
The result for `CC(C)N=C(N)N=C(N)Nc1ccc(Cl)cc1` reads -0.113%; that for `COc1ccc2nc3cc(Cl)ccc3c(Nc3cc(CN4CCCC4)c(O)c(CN4CCCC4)c3)c2n1`, -3.23%.
Take `Nc1ccc(-c2ccc3ncc4ccc(=O)n(-c5cccc(C(F)(F)F)c5)c4c3c2)cn1`: the activity (normalised, proliferation) was -1.37%.
Next, `Cc1[nH]c2ccccc2c1CCNCc1ccc(C=CC(=O)NO)cc1`: -2.24%; `Cn1cnc(=N)c2[nH]cnc21`: 1.41%.
On to `Cc1cnc(Nc2ccc(CN3CCOCC3)cc2)nc1Nc1cccc(S(=O)(=O)NC(C)(C)C)c1`, for which the activity (normalised, proliferation) is 0.609%.
Next, `C=CCNC1=C2C[C@@H](C)C[C@H](OC)[C@@H](O)[C@@H](C)C=C(C)[C@H](OC(N)=O)[C@@H](OC)C=CC=C(C)C(=O)NC(=CC1=O)C2=O`: -2.45%.
`c1cncc(CN2CCC(n3ncc4c(N5CCOCC5)nc(-c5ccc6[nH]ccc6c5)nc43)CC2)c1`: the activity (normalised, proliferation) was -0.669%.
`CC(C)C[C@@H]1NC(=O)[C@H](CCCN)NC(=O)[C@H](C(C)C)NC(=O)[C@@H]2CCCN2C(=O)[C@@H](Cc2ccccc2)NC(=O)[C@H](CC(C)C)NC(=O)[C@H](CCCN)NC(=O)[C@H](C(C)C)NC(=O)[C@@H]2CCCN2C(=O)[C@@H](Cc2ccccc2)NC1=O` (cyclo(V[Orn]L[dF]PV[Orn]L[dF]P)): the activity (normalised, proliferation) was determined as 3.19%.
